The structures appear in SMILES notation. The campaign covered roughly 69,000 compounds. About 420 (0.61%) showed an effect of 50% or more. The sample holds strong results, similar compounds and a random draw of the others, so the mix is not that of the screen.

The test deals with T1, Histidine--tRNA ligase (Leishmania infantum) (UniProt A4I591).
T1 sequence (whole entry): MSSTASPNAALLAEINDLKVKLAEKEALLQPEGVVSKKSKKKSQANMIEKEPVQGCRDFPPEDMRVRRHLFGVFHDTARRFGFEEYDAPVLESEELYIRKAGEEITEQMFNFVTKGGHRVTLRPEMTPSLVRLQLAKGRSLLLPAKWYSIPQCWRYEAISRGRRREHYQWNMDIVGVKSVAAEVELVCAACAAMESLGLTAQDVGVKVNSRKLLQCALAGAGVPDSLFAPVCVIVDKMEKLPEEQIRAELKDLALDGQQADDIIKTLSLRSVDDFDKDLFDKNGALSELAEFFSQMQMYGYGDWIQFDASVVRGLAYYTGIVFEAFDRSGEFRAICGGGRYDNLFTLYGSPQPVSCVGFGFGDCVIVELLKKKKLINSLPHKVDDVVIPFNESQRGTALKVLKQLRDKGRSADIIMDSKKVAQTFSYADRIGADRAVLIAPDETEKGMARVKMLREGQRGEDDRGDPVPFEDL
The test is described as follows: Leishmania infantum Histidine tRNA synthetase (LdHisRS). Format: functional. The following applies: 30 µM. Set-up: scale not given: in the data most compounds retested in dose-response had high values.
In the case of `Cc1occc1CN(C)C(=O)Nc1ccc(=O)n(C)c1`, the Percent Effect amounted to 102%. Turning to `CCC(CC)C(=O)Nc1ccc2oc(=O)n(CCN(C)C)c2c1`, the Percent Effect worked out at 15.2%. Regarding `CN1C(=O)[C@H]2CC[C@@H]1CN(C(=O)Nc1cccc3ccccc13)C2`, the Percent Effect was 68.6%. On to `Cc1oncc1C(=O)N1CC[C@H]2[C@H](CO[C@@H]2CNS(C)(=O)=O)C1`, for which the Percent Effect stood at 28.6%.

Turning to `CNC(=O)[C@@]12CCO[C@@H]1CCN(S(=O)(=O)c1ccc(C)cc1)C2`, the Percent Effect stood at -5%. As for `CCn1nc2c(cc1=O)CN(Cc1nc(-c3ccco3)no1)CC2`, the Percent Effect was 33%.

In the case of `Cc1ccc(CN2CC[C@@H]3[C@@H](CO[C@H]3CN(C)C)C2)o1`, the Percent Effect stood at 10%. As to `Cc1cccnc1[C@H](C)Nc1nc(-c2cccnc2)nc2c1CNC2`, the Percent Effect amounted to 54.3%. Turning to `Cc1nnc(N2C[C@H](C(=O)NCc3ccco3)[C@@H]3CCO[C@@H]3C2)s1`, the Percent Effect was found to be 16.8%. Regarding `COCCCN(C)C(=O)Cn1cccc(OC)c1=O`, the Percent Effect stood at 107%. With `O=C([C@H]1C[C@@H]2CCN(c3cccc(F)c3)C[C@H]2O1)N1CCCCO1`, the Percent Effect was found to be 22.2%. As to `CN(C)C(=O)CO[C@H]1CN(Cc2ccccc2)[C@@H]2CCCO[C@H]12`, the Percent Effect turned out to be 20.6%. `CC1=N[C@@]2(CC[C@@H]3CN(CC(=O)N(C)C)C[C@@H]32)C(=O)N1CC1CC1`: the Percent Effect stood at 23.1%. Take `CN1CCN(C(=O)[C@H]2CC[C@@H]3[C@@H](CCN3Cc3nccs3)O2)CC1`: the Percent Effect was -10.1%. With `CN(Cc1ccsc1)C(=O)Nc1ccc(=O)n(C)c1`, the Percent Effect came to 123%. The result for `COc1cncc(-n2nc(C)c(CC(C)=O)c2C)c1` reads 34.2%; that for `CC(C)(C)c1ccc(OCC(=O)O)c(CN2C[C@H]3C[C@H](O)C[C@H]3C2)c1`, 14.5%; that for `CN1CCN(C[C@@H]2OC[C@H]3CN(CCc4ccccc4)CC[C@H]32)CC1`, 22.6%.

As to `CCn1nnc2c1C(COC)CN(Cc1ccco1)C2` (stereo not drawn), the Percent Effect came to 52.8%. Turning to `Cn1cc(NC(=O)N2CCC2c2ccccc2)ccc1=O` (stereo not drawn), the Percent Effect worked out at 108%. On to `Cc1cc(C(=O)N2CC[C@@H]3CO[C@@H](CN4CCCC4)[C@@H]3C2)no1`, for which the Percent Effect was found to be -2.63%. Consider `Cc1nnc(NCC(c2ccco2)N(C)C)c(C#N)c1C` (stereo not drawn), for which the Percent Effect turned out to be 54.8%. Take `O=C(c1ccoc1)N1C[C@@H]2OCCN(c3ncccn3)[C@@H]2C1`: the Percent Effect was 15.3%. For `CC(C)CN1C[C@@H]2C(=O)NC3(CCN(C(=O)c4cccnc4)CC3)[C@@H]2C1`, the Percent Effect was determined as 23.3%. In the case of `CNC(=O)[C@H]1C[C@@H]2CN(S(=O)(=O)c3cccc(F)c3)C[C@@H]2N1C` it was 28.6%.

With `COc1c(NC(=O)N(C)CCOc2ccccc2)c(C)nn1C`, the Percent Effect was 24.1%.

On to `Cn1cc(NC(=O)NCc2ccsc2)ccc1=O`, for which the Percent Effect came to 126%. `Cc1cc(O)ncc1NS(=O)(=O)c1cccc(F)c1F`: the Percent Effect stood at 95.2%. With `COc1ccc(CC(=O)N2CC[C@@H]3NC(=O)CC[C@@H]32)cc1`, the Percent Effect came out at 8.77%.

In the case of `COc1ccc(C2CCCN2c2nnc(C)s2)c(OC)c1` (stereo not drawn), the Percent Effect is 6.25%.

In the case of `CCCN(C(=O)c1ccncc1)c1nc2c(s1)CCc1c-2cnn1C`, the Percent Effect came out at 82.3%. For `CS(=O)(=O)c1ccc(CN2C[C@H]3CC[C@@H]2CN(c2ncccn2)C3)cc1`, the Percent Effect came to 15%. Take `COC[C@@]12CC[C@@H](N3CCOCC3)C[C@H]1CCN(c1cc(C)ccn1)C2`: the Percent Effect came to 19.4%. As for `Cc1nc(CN2C[C@@H]3CN(C(=O)C4(C#N)CC4)C[C@@H]3C2=O)cs1`, the Percent Effect was 26.5%. Consider `c1cnn(CCCO[C@@H]2CN(C3CCOCC3)[C@@H]3CCCO[C@@H]32)c1`, for which the Percent Effect worked out at 15.3%. Regarding `Cc1cc(C(=O)N2CC[C@@H]3CN(C)S(=O)(=O)[C@@H]3CC2)no1`, the Percent Effect is 9.62%. With `O=C1C[C@H]2[C@@H](CCN2C(=O)Cc2ccccc2)N1Cc1cccnc1`, the Percent Effect is 9.62%. Regarding `Cc1ccccc1C(=O)NCc1ccc(N2CCNC(=O)C2)cc1`, the Percent Effect amounted to 44.2%.

Regarding `O=C(Cc1cccc(F)c1)N1C[C@H]2CN(Cc3cccnc3)C[C@H]2C1`, the Percent Effect came to 3.85%. Regarding `CN(Cc1cncnc1)[C@@H]1CN(C(=O)c2ccco2)[C@@H]2CCCO[C@H]12`, the Percent Effect is 17.3%. With `CN1[C@H]2CC[C@@H]1CN(C(=O)c1nnc3n1CCCC3)CC2`, the Percent Effect is 8.89%. Turning to `CC(=O)N1CC[C@H]2OCC[C@@]2(C(=O)NCc2ccco2)C1`, the Percent Effect was found to be 13.2%.

On to `CNC(=O)CN1CCC(CN(C)Cc2ccc(C)cc2C)CC1`, for which the Percent Effect was 2.04%. In the case of `O=C([C@@H]1COC[C@H]2CN(c3ccncn3)C[C@H]21)N1CCCC1`, the Percent Effect was found to be 19.3%. Regarding `CCNC(=O)N1CC[C@H]2CC(=O)N(CC(N)=O)CC[C@H]2C1`, the Percent Effect came to 11.1%. On to `O=C(c1nc2c(s1)CCCN2CC1CC1)N1CCOCC1`, for which the Percent Effect was found to be 94%. Turning to `CC(C)NC(=O)[C@H]1C[C@@H]2[C@@H](C1)OCCN2Cc1ccco1`, the Percent Effect is 5.56%.

Consider `CN1C(=O)CO[C@H]2CN(C(=O)c3ccc4c(c3)CCCC4)C[C@@H]21`, for which the Percent Effect was 0%. Consider `O=C(c1ccccc1)N1CC[C@H]2C[C@@H](c3nnc(C4CC4)o3)O[C@@H]2C1`, for which the Percent Effect was found to be 13.6%. The result for `COCCN1C[C@H]2CC[C@@H]1CN(Cc1cc(=O)c3cc(C)ccc3[nH]1)C2` reads 40.6%; that for `CS(=O)(=O)N1CCO[C@@H]2CN(C(=O)N3CCOCC3)CC[C@@H]2C1`, 4.5%.

Consider `N#Cc1ccc(C(=O)N2CC[C@H]3[C@H]2CCN3CC2CCOCC2)cc1`, for which the Percent Effect is -5.77%.

For the compound `CNC(=O)CN1CC[C@H]2CN(C(=O)c3ccccc3F)C[C@H]2C1`, the Percent Effect is 16.7%. In the case of `CCCn1nc2c(cc1=O)CN(Cc1nc(-c3ccco3)no1)CC2`, the Percent Effect came out at 5.5%. In the case of `O=C1CC(c2ccccc2)c2sc(C(=O)O)c(-c3ccccc3)c2N1` (stereo not drawn) it was 13%; in that of `Cc1nnc(NCC(c2ccco2)N2CCCCC2)c(C#N)c1C` (stereo not drawn), 32.9%; in that of `O=C(c1cncc(N2CCCC3(CCNCC3)CC2)n1)N1CCCCC1`, 31.7%.

As to `CCC1=NN2C(=N)/C(=C\c3cccn3-c3ccc(Br)cc3)C(=O)N=C2S1`, the Percent Effect is 11%.

(Values after ChEMBL document CHEMBL3988442, “University of Dundee, Small-Polar-MMV Screening Library” (2021).)
